Calls of active or inactive are those of the source. The calls were made as follows: active = hit-call score of the fitted dose curve at least 0.9, where 1 is the maximum; inactive = score below 0.9.

Read-out in this experiment: Intercellular Adhesion Molecule 1 (ICAM1), ICAM1 (gene 3383)
Kind of experiment: BSK_BE3C_ICAM1: BioMAP Diversity Plus: BE3C Assay for Intercellular Adhesion Molecule 1 (ICAM1) Biomarker Activity (AID 2284278). The note with it: primary human bronchial epithelial cells. As to the method:
BSK_BE3C is a cell-based, multiplexed-readout assay that uses bronchial epithelial cell, a human lung primary cell, with measurements taken at 24 hours after chemical dosing in a 96-well plate.BSK_BE3C_ICAM1 is an assay component measured in the BSK_BE3C assay. It measures ICAM-1 antibody related to regulation of gene expression using ELISA technology.Data from the assay component BSK_BE3C_ICAM1 was analyzed at the endpoint, BSK_BE3C_ICAM1, in the positive analysis fitting direction relative to DMSO as the negative control and baseline of activity. Using a type of binding reporter, gain or loss-of-signal activity can be used to understand protein changes. To generalize the intended target to other relatable targets, this assay endpoint is annotated to the 'cell adhesion molecules' intended target family, where the subfamily is 'Immunoglobulin CAM'.
The levels of cell surface (or secreted, indicated by the prefix "s") biomarker endpoints were measured by ELISA. Overt cytotoxicity to cells in confluent adherent cultures (all systems other than the BT system) was assessed by measuring total protein levels using sulforhodamine B (SRB) staining in parallel cultures at the time of biomarker measurements, indicated as SRB endpoints. For proliferation assays for adherent cell types, individual cell types are cultured at sub-confluence and relative cell numbers quantified by SRB staining at time points optimized for each system (48 h: 3C and CASM3C systems; 72 h: BT and HDF3CGF systems; 96 h: SAg system). SRB was performed by staining cells with 0.1% SRB after fixation with 10% TCA and reading wells at 560 nm.Viability and proliferation of PBMC (T cells) was quantified by Alamar Blue reduction for the SAg and BT systems. For PBMC viability (referred to as PBMC Cytotoxicity within the assay endpoint names), cells were plated (75,000/well in a 96-well plate) and then chemical samples added for 1 h before addition of activators, SEB and TSST-1 (20 ng/mL final concentration each). Cells were incubated for 90 h. Then, Alamar Blue (20 uL/well) (Invitrogen, Cat DAL1100) was added for 6 h, and the plates were read with a fluorescence microplate reader at 546/580 nm (excitation/emission). For PBMC proliferation, cells were plated and activated as above but incubated for only 16 h prior to addition of Alamar Blue. Plates were read after 6 h.
With `NCC(F)(F)C(F)(F)C(F)(F)C(F)(F)F`, the result was inactive.

Take `FC(F)C(F)(F)COCC1CO1` (stereo not given): the outcome was inactive.

For the compound `OCCC(F)(F)C(F)(F)C(F)(F)C(F)(F)F`, the outcome was inactive.

For `FC(F)=C(F)C(F)(F)C(F)(F)C(F)(F)C(F)(F)C(F)(F)C(F)(F)F`, the outcome was inactive.

Take `FC(F)(F)C(F)(F)C(F)(F)C(F)(F)C(F)(F)C(F)(F)I`: the outcome was inactive.

For `O=C(Cl)C(F)(F)C(F)(F)C(F)(F)C(=O)Cl`, the outcome was inactive.

As to `FC(F)(F)COC(OCC(F)(F)F)OCC(F)(F)F`, the result was inactive.

As for `C[Si](C)(C)C(F)(F)C(F)(F)C(F)(F)F`, the result was inactive.

Turning to `OC(O)(C(F)C(O)(O)C(F)(F)F)C(F)(F)F`, the result was inactive.

As for `O=S(=O)(O)CCC(F)(F)C(F)(F)C(F)(F)C(F)(F)C(F)(F)C(F)(F)F`, the outcome was inactive.
